A selection: hits, their analogues and other compounds. The true share with any hit is near 28%.
CYP2C19 inhib: blockers of cytochrome P450 2C19 activity – biochemical, luminescence, ADME assay, primary screen | CYP2C19 Supersomes, luciferin-H EGE luminescence, 30 min | inhibition, % at 5 µM | hit rate 21% among 96,000;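 active = CYP2C19 inhibition above a set limit at 5 µM in the primary screen, cut at about 50% in these data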;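 also: plate controls were negative control wells for no effect and 2.5 mM tranylcypromine positive control for full effect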
Target sequence (P33261 whole entry, looked up): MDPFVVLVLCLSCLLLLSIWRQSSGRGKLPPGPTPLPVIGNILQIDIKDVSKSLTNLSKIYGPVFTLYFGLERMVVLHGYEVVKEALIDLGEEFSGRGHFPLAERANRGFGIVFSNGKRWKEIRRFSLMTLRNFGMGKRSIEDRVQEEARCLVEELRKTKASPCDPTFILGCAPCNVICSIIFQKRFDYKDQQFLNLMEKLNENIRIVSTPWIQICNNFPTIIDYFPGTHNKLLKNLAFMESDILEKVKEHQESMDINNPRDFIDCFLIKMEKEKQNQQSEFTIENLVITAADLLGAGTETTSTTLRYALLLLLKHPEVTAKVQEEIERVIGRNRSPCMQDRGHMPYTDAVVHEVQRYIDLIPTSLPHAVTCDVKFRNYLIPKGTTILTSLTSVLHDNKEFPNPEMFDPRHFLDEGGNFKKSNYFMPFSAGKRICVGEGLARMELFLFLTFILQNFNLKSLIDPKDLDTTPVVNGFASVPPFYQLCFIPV
PLK1 PBD inh: Plk1 polo box domain binding inhibitors, primary screen, biochemical, fluorescence polarization | hit rate 0.13% among 97,000 | inhibition, %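 (tested at about 20 µM)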 | Serine/threonine-protein kinase PLK1 (Homo sapiens), P53350 | Plk1 PBD phosphopeptide binding; in the data active = inhibition above about 34%, passing the limit was not always enough
CYP2C9 inhib: blockers of cytochrome P450 2C9 activity – biochemical, luminescence, ADME assay, primary screen | P11712 | CYP2C9 Supersomes, luciferin-H conversion | inhibition, % at 5 µM | hit rate 20% among 96,000 | AID 777, 2007;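 active = blocking of liver enzyme CYP2C9 beyond about 50% at 5 µM, limit read from the data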
PLK1 inh: human PLK1 kinase inhibitors, primary screen, biochemical, TR-FRET | Serine/threonine-protein kinase PLK1 (Homo sapiens), P53350 | recombinant PLK1 kinase, TR-FRET peptide phosphorylation | inhibition, % at 10 µM | hit rate 0.53% among 97,000 | AID 619, 2007;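 active = inhibition of 50% or more in the single-concentration screen; inactive = inhibition below 50%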;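 also: 0% = DMSO max control and 100% = H-89 dihydrochloride min control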
CYP2C19 activ: human CYP2C19 activators, primary screen, biochemical, luminescence | Cytochrome P450 2C19 (Homo sapiens), P33261 | recombinant CYP2C19, luciferin-H EGE luminescence; hits give high values; 0 = fully inhibited enzyme, 1 = untreated enzyme | activation factor at 5 µM | 96,000 tested, under 10 active | AID 1025, 2008;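 active = activation factor of at least 2 at 5 µM in the primary screen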;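 also: 0 = wells with 2.5 mM tranylcypromine and 1 = vehicle-only wells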
CYP2C9 act: human CYP2C9 activators, primary screen, biochemical, luminescence. hit rate 1.4% among 96,000. activation factor at 5 µM. Cytochrome P450 2C9 (Homo sapiens), P11712. recombinant CYP2C9, luciferin-H conversion; hits give high values; factor 1 = untreated enzyme, 0 = blocked;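 active = activation factor of 2 or more for CYP2C9 at a 5 µM dose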;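 also: 0 = sulfaphenazole-blocked wells and 1 = vehicle-only wells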
The depositor's hits bear a star; i = inactive; · = not tested or not shown.

SMILES	CYP2C19 inhib	PLK1 PBD inh	CYP2C9 inhib	PLK1 inh	CYP2C19 activ	CYP2C9 act
COC(=O)c1ccc(NC(=O)CN2C(=O)CNC2=O)cc1	-8	-18	13	-19	1.1	0.9
S=c1[nH]nc(C2COc3ccccc3O2)o1 (stereo not given)	6	-9	50	4	0.9	0.5
COc1ccc2c(c1OC)C(=O)N(c1cccc(C)c1)C2=O	20	-3	-211	-1	0.8	3.1*
CCCCCC(=O)NC(=S)Nc1ccc(N2CCCCC2)c(Cl)c1	2	-12	14	-7	1	0.9
O=C(Nc1ccc2c(c1)OCCO2)c1ccc(Br)o1	33	2	11	-6	0.7	0.9
CCN1c2cccc3cccc(c23)S1(=O)=O	78*	15	i	-5	0.2	6.2*
CS(=O)(=O)N(CC(=O)N1CCc2ccccc2C1)Cc1ccc(Cl)cc1	88*	-15	85*	-4	0.1	0.2
O=C(COC(=O)c1ccc(S(=O)(=O)NCc2ccco2)cc1)Nc1ccccc1OC(F)F	5	·	76*	·	1	0.2
COc1ccc(OCC(=O)Nc2cc(-c3nn(C)c(=O)c4ccccc34)ccc2OC)cc1	39	-6	22	-19	0.6	0.8
COc1ccc(OCC(=O)N2CCN(C(=O)c3cccc4ccccc34)CC2)cc1	2	25	3	-15	1	1
COc1ccccc1-c1ccc(=O)n(CC(=O)NCc2ccc3c(c2)OCO3)n1	56*	4	-38	-3	0.4	1.4
O=C(NCc1ccccn1)C1CCN(S(=O)(=O)N2CCCC2)CC1	-6	·	-1	·	1.1	1
COc1ccc(S(=O)(=O)N2CCC(C(=O)NCCC3=CCCCC3)CC2)cc1OC	50	-7	-4	6	0.5	1
CCCCn1cnc2c([nH]c3ccccc32)c1=O	32	-25	0	-9	0.7	1
CCN(CC)S(=O)(=O)c1ccc(C(=O)OCCNC(=O)c2cccnc2)cc1	3	-24	72*	-5	1	0.3
N#Cc1ccc2ccn(CC(=O)NCc3ccccc3)c2c1	87*	-20	59*	-14	0.1	0.4
CSc1ncc2c(n1)-c1cc(C)ccc1SC2	0	9	21	-6	1	0.8
Cc1ccc(N(CC(=O)NC2CC3CCC2C3)S(C)(=O)=O)cc1C (stereo not given)	73*	-1	10	0	0.3	0.9
O=C(NC1=NCCS1)c1nc(-c2ccccc2)n(-c2ccccc2)n1	4	-20	25	13	1	0.8
Cc1cc(=O)oc2cc(OCc3cc4c(cc3Cl)OCO4)ccc12	15	13	30	5	0.9	0.7
COc1ccc2sc(C)nc2c1NC(C)=O	18	8	84*	1	0.8	0.2
CCOC(=O)C(C)Oc1cccc2c(=O)n(CC(=O)Nc3ccc(OCC)cc3)ccc12 (stereo not given)	8	28	21	-11	0.9	0.8
CN(CC(=O)N1CCN(c2cccc(Cl)c2)CC1)S(=O)(=O)c1cccs1	82*	9	81*	-1	0.2	0.2
CC(=O)c1cc(C)ccc1OC(=O)c1ccco1	2	-1	-7	-8	1	1.1
O=C(Cc1coc(-c2ccc(F)cc2)n1)N1CCOCC1	50*	·	52*	·	0.5	0.5
SMILES	CYP2C19 inhib	PLK1 PBD inh	CYP2C9 inhib	PLK1 inh	CYP2C19 activ	CYP2C9 act
CC(O)CCC(=O)NCCNC(=O)CCC(C)O (stereo not given)	-18	·	-15	·	1.2	1.1
O=C1CS/C(=N\c2ccccn2)N1C1CCCCC1	4	-29	9	-8	1	0.9
CC(C)n1c(SCCCc2ccccc2)nc2c1c(=O)[nH]c(=O)n2C	24	1	21	-4	0.8	0.8
COc1cccc(NC(=O)C(C#N)Cc2ccncc2)c1 (stereo not given)	100*	-16	77*	-6	0	0.2
Cc1ccc(CCNC(=O)C23CN(Cc4ccccc4)CC2C(c2cccc([N+](=O)[O-])c2)=NO3)cc1 (stereo not given)	77*	2	75*	-11	0.2	0.3
CCN(CC)S(=O)(=O)c1ccc2oc(SCc3ccc(F)cc3)nc2c1	25	5	69*	-9	0.8	0.3
COc1ccc(Nc2ncnc3c2oc2ccccc23)cc1	55*	-19	34	-7	0.5	0.7
Cc1cccc(NC(=O)CN2C(=O)COc3ccc(Cl)cc32)c1C	88*	17	32	-16	0.1	0.7
CCn1nc(C(=O)Nc2ccccc2C)c(Cl)c1Cl	48	12	55*	-7	0.5	0.5
COc1ccc(S(=O)(=O)Nc2ccccc2SC)cc1C	99*	-7	-104	-10	0	2*
COc1ccccc1COCC(O)CNCC1(N2CCCCC2)CCCCC1 (stereo not given)	1	3	5	-9	1	1
Cc1cc2c(c(=O)n1Cc1cccnc1)C(c1cccs1)C(C#N)=C(N)O2 (stereo not given)	16	2	31	-9	0.8	0.7
Cc1cccc(NC(=O)C(=O)NCc2ccccn2)c1	22	6	-6	-9	0.8	1.1
O=C(O)CCSc1nc2ccccc2n1CCOc1ccccc1	-4	3	17	-9	1	0.8
Cc1cc(C)nc(Sc2ccc(/C=C(\C#N)C(=O)Nc3ccccc3)o2)n1	31	-2	42	-11	0.7	0.6
COc1cccc(CNC(=O)C2CCN(S(=O)(=O)N3CC(C)CC(C)C3)CC2)c1 (stereo not given)	15	-21	10	-10	0.8	0.9
CN(CC(=O)N1CCc2ccccc21)S(=O)(=O)c1ccc(Br)s1	94*	12	-23	-10	0.1	1.2
COc1ccc[nH]c1=O	81*	0	33	1	0.2	0.7
CCC(CC)C(=O)NCCc1ccc(OC)c(OC)c1	5	12	-6	-1	1	1.1
CN(CCc1ccccn1)Cc1ccc(Cl)cc1Cl	68*	-9	2	-19	0.3	1
O=C(CSc1nnc(-c2ccccn2)n1Cc1ccco1)c1ccc(Cl)cc1	27	-12	71*	-10	0.7	0.3
COc1ccc(Cl)cc1N(CC(=O)Nc1ccc2c(c1)OCCO2)S(C)(=O)=O	76*	-4	69*	-15	0.2	0.3
Cc1cc(NC(=O)CSc2nc(C3CCCCC3)nc3ccccc23)no1	23	23	25	-3	0.8	0.7
